High-throughput results as filed in PubChem BioAssay.
HIF-2a block = blocks HIF-2a reporter activity | 786-0 RCC cells HIF-2a reporter, luciferase luminescence, overnight | inhibition, % at 18.8 µM | actives 0.72% (n = 360,000);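 active means inhibition of the luminescence signal of 40% or more relative to plate controls, in a single-dose primary screen at 18.75 µM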
TROY signal inh = inhibitors of TROY-dependent NF-kB signaling; Q293 LMP1-TROYcd NF-kB luciferase reporter, 4 h; inhibition, % at 10 µM; actives 0.98% (n = 360,000); AID 1347056;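 active means compounds whose plate-normalised and pattern-corrected inhibition of the luciferase reporter signal at the single screening dose is 50% or more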
TWEAK Fn14 block = blocks TWEAK-Fn14 interaction in a reporter cell assay | TWEAK-stimulated Fn14 reporter cells, luciferase luminescence, 8 h | inhibition, % at 10 µM | actives 2% (n = 360,000); in the data active means inhibition above about 50%
CF NFkB inh = inhibitors of cystic fibrosis induced NF-kB | KKLEB NF-kB-GFP reporter, PAF-induced, GFP fluorescence overnight | inhibition, % at 5 µM | actives 0.86% (n = 360,000) | AID 588850;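 active means at least 50% inhibition at 5 µM, scaled per plate between neutral and stimulator controls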;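 further: PAF is a Pseudomonas aeruginosa culture filtrate used as stimulus; plate controls were PAF-stimulated DMSO wells for no effect and unstimulated DMSO wells for full effect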
Peg3 promoter = Peg3 promoter activity inhibition | actives 1.7% (n = 360,000) | HeLa PEG-Prom luciferase reporter, luminescence, overnight | inhibition, % at 20 µM;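 active means inhibition of at least 50% at 20 µM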
KKLEB tox = reduces viability of KKLEB cystic fibrosis airway cells | KKLEB CF airway cells viability, ATPlite luminescence, overnight; stronger effect = lower value; cells stimulated with P. aeruginosa culture filtrate | activity change (cytotoxicity), % at 5 µM | actives 0.36% (n = 360,000);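 active means corrected activity change at or below -50% at 5 µM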
The depositor's hits bear a star; . = no result given. This is a sample that favours compounds with a hit; in the whole collection about 4% have one here.

SMILES | HIF-2a block | TROY signal inh | TWEAK Fn14 block | CF NFkB inh | Peg3 promoter | KKLEB tox
O=C1c2ccccc2C(Nc2ccc3c(c2)OCCO3)N1Cc1ccc2c(c1)OCO2 (centres undefined) | 16 | 63* | 74* | 9 | 2 | 8
COc1ccccc1NC(=O)c1c(C)nn(-c2ccccc2)c1Cl | -90 | -27 | 9 | -2 | -39 | -3
CCN(CC)CCCN(C(=O)c1ccco1)c1nc(-c2ccc(Cl)cc2)cs1 | 13 | -47 | -50 | 7 | 64* | 0
COc1ccccc1C1CCN(Cc2ccccc2Cl)CC1 | 15 | -10 | -4 | -7 | 12 | -5
O=C(Nc1ccc(Cn2cccn2)cc1)c1ccc(COc2ccc(Br)cc2)cc1 | 7 | -4 | -10 | -3 | 17 | 7
Cc1cccc(NC(=S)NC(=O)Cc2ccccc2)c1C | -24 | -1 | -17 | 3 | -7 | 5
CCOC(=O)C1=CN(CC)S(=O)(=O)NC1CCc1ccccc1 (centres undefined) | 5 | 3 | -2 | 10 | 11 | -1
Cc1ccc(S(=O)(=O)N2CCOCC2)cc1NC(=O)C1=NN(c2ccccc2)C(=O)CC1 | 7 | -8 | -11 | -18 | 8 | 4
CCOc1cccc(C(=O)NC2=NCCS2)c1 | -152 | -35 | 17 | 12 | -209 | -3
COc1ccc(C(=O)NCCC2=CCCCC2)cc1OC | -178 | -43 | -6 | 5 | -144 | 7
CCOc1ccc(/C=C2\CCC(C3CCCC3)C2=O)cc1OC (centres undefined) | -132 | -49 | -20 | -8 | -71 | -5
CCS(=O)(=O)N1Cc2ccccc2CC1C(=O)N(C)CC(=O)Nc1cccc(F)c1 (centres undefined) | -115 | 59* | 21 | -10 | -31 | -8
Oc1ccc2ccccc2c1C=NNc1ccccn1 | -160 | -44 | 16 | 77* | -79 | -81*
COc1ccc2c(c1)CCc1cc(C(=O)N3CCN(c4ccc(N5CCOCC5)nn4)CC3)sc1-2 | -30 | 56* | 45 | 10 | 28 | -25
O=C(c1cc2nc(-c3ccco3)cc(C(F)(F)F)n2n1)N1CCN(c2ccccn2)CC1 | -5 | -2 | 51* | -6 | 3 | 2
Cc1nc2c(cc1NC(=O)c1ccccc1)nc(C)n2Cc1ccccc1 | 9 | 0 | -12 | -12 | 3 | -4
Cc1ccc(S(=O)(=O)N2CCCCC2)cc1NC(=O)CSc1ncnc2ccccc12 | 33 | -5 | 34 | 33 | 26 | -8
CC(C)N1CCc2c(sc(NC(=O)c3cc(-c4cccs4)nc4ccccc34)c2C(N)=O)C1 | 26 | -6 | -14 | -59 | 78* | -18
CCOc1ccc(NS(=O)(=O)c2cc(C(=O)N3CCC3)ccc2Cl)cc1 | 12 | 9 | -14 | 1 | 3 | -11
Cc1ccc(S(=O)(=O)N2CCCN(c3nc4cc(C)ccc4cc3C#N)CC2)cc1 | 2 | -21 | 24 | -9 | -2 | 12
COc1ccc(NC(=O)N2CCCc3ccccc32)c(OC)c1 | -23 | 70* | 51* | 2 | 0 | -12
C(=N\Nc1nncc2ccccc12)/c1ccccn1 | -45 | -19 | 74* | 66* | 19 | -29
C[C@]12CCC3C(CC[C@H]4CCCC[C@]34C)C1CC[C@@]2(O)CNCCO (some centres undefined) | 13 | 19 | 9 | 12 | 91* | 3
NC(=O)c1sc2nc3c(c(-c4cccnc4)c2c1N)CCC3 | -1 | -16 | -6 | 9 | -1 | 10
Cc1nn(C(=O)CN2C(=O)c3ccccc3C2=O)c(C)c1Br | 6 | . | 95* | 5 | 13 | 0
SMILES | HIF-2a block | TROY signal inh | TWEAK Fn14 block | CF NFkB inh | Peg3 promoter | KKLEB tox
Cc1nc(SCC(=O)O)c2oc3ccccc3c2n1 | 21 | -13 | -5 | -3 | 6 | -3
CC1Cc2ccccc2N1C(=O)c1cc2c(=O)n3ccccc3nc2n1C (centres undefined) | -44 | -14 | 53* | 42 | 46 | -10
CCc1c(C2(O)CCCCC2)[nH]c2ccc(C(F)(F)F)cc12 | -13 | 56* | 16 | 16 | 47 | 27
N#Cc1ccc(Nc2nc(-c3ccc(O)cc3O)cs2)cc1C(F)(F)F | -59 | 67* | 86* | 6 | 103* | 10
C=CC[n+]1c(/C=C2\C=Cc3cc(C)ccc3N2CC)ccc2ccccc21 | -20 | 40 | 57* | 27 | 35 | -11
Brc1ccc(N=NNc2ccccc2)cc1 | -229 | -39 | -30 | -10 | -304 | -6
CCC(C)Nc1ccc(NC(C)CC)cc1 (centres undefined) | 19 | 39 | 69* | 60* | 65* | -37
CC(=O)Oc1ccc(N2C(=O)c3cccc4c([N+](=O)[O-])ccc(c34)C2=O)cc1 | 16 | 55* | -99 | 14 | 47 | 0
Cc1ccc2oc(-c3cccc(NC(=O)c4ccc(Br)o4)c3)nc2c1 | -226 | 36 | -2 | -18 | -168 | 7
O=C(COC(=O)CCN1C(=O)/C(=C\C=C\c2ccccc2)SC1=S)Nc1cc(F)ccc1F | 83* | 25 | 55* | -16 | -10 | -4
O=C1N[C@@H](Cc2c[nH]c3ccccc23)COC(=O)[C@H](Cc2ccc(F)cc2)C/C=C\C[C@H]1CC(=O)N(CCO)Cc1ccccc1 | 14 | 24 | 38 | -15 | 24 | 7
CCCCC[C@H](O)/C=C/[C@H]1CCC(=O)[C@@H]1CCCCCCC(=O)N1CCCCC1CO (some centres undefined) | 2 | 37 | 31 | 37 | 63* | 4
COC(=O)[C@@]12C[C@@H](CC(=O)N3CCSCC3)C(=O)N(Cc3ccc4c(c3)OCO4)C1=CCC(C)(C)C2 | -1 | . | . | . | . | .
COc1ccc(CCNC(=O)COC(=O)C23CC4CC(CC(Br)(C4)C2)C3)cc1 | 7 | 11 | 70* | 15 | 11 | -6
Cc1ccc(N/N=C(\C#N)C(N)=S)cc1C | -80 | 58* | 62* | 67* | -8 | 0
O=C(NCCc1ccc(Cl)cc1)C1CCCO1 (centres undefined) | -16 | -24 | -3 | -5 | -2 | -2
Cc1ccc(NC(=O)Cn2nc(C(=O)O)c3ccccc3c2=O)cc1S(=O)(=O)N1CCCCC1 | -15 | 18 | -4 | 10 | -41 | 8
N=C1C(c2nc(-c3ccc(F)cc3)cs2)=C(O)CN1Cc1ccc(Cl)cc1 | -3 | 3 | 106* | 8 | 32 | 3
O=C(Cc1ccccc1F)Nc1nc(-c2ccc(F)cc2)cs1 | -254 | 58* | 52* | -22 | -176 | -5
CC(C)(C)c1cc(CCC(=O)NCCc2ccccn2)cc(C(C)(C)C)c1O | 2 | -18 | 9 | -9 | 13 | -7
COc1ccccc1N(CC(=O)Nc1cccc(C(F)(F)F)c1)S(C)(=O)=O | 12 | 12 | 2 | 9 | 12 | 4
CCOc1ccc(Oc2cc(C)nc(SC)n2)nn1 | 1 | 1 | -14 | -4 | -10 | 5
